20 molecules from PubChem BioAssay (NCATS) can be followed below.

Assay [1] in a line: NFAT Signaling Pathway (AID 444; active = well fitted curve in either direction with a large enough effect, not every such curve was filed as active;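 also: carbachol stimulus at about its EC50 of 1 µM final; % is scaled to controls: 0 for no effect and ±100 for the full control effect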). The conditions noted are these: Jurkat NFAT-bla M1, carbachol, beta-lactamase ratio, 5 h. In a few lines: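 Jurkat cells carrying an NFAT-driven β-lactamase reporter and co-transfected muscarinic M1 receptor were treated with compound plus carbachol (1 uM final, an EC50 level) for 5 h at 37 °C. CCF4 loading followed for 1 h at RT; 460/530 nm ratio gave %activity.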

Assay [2] is described as follows: Stat Signaling Pathway (AID 446; active = well fitted curve in either direction with a large enough effect, not every such curve was filed as active;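 also: ME-180 cervical cancer cells given 40 pM IL-6 alongside compound; SIE-controlled beta-lactamase reporter measured as 460/530 nm FRET emission ratio; % is scaled to controls: 0 for no effect and ±100 for the full control effect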). The conditions noted are these: ME-180 SIE beta-lactamase reporter, IL-6 stimulated, 5 h; at 17.2 µM (top of the series). In outline:
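Screening format detects activators and inhibitors alike: ME-180 SIE-bla cells stimulated at 40 pM IL-6 for 5 hrs with compound, then dual-emission beta-lactamase read at 405 nm excitation.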

Assay [3] can be described thus: Cell Viability - BJ (AID 421; calls by dose curve;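 also: potency is read from the fitted curve at half-maximal effect; cells exposed to compound for 40 hours at 37 °C before readout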). Particulars: BJ fibroblast viability, qHTS. In a few lines: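 Cytotoxicity in human BJ foreskin fibroblasts is scored as loss of cellular ATP after a 40-hour exposure, measured by luciferase luminescence. Controls are DMSO and 100 uM tamoxifen.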
Assay [4] can be described thus: Cell Viability - Jurkat (AID 426;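 active = dose-dependent loss of cell ATP signal giving a full or clear fitted curve, ranked by lower potency value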; also: potency is read from the fitted curve at half-maximal effect). Particulars: qHTS. In outline: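 Jurkat (clone E6-1, human T-cell leukemia) cells, 5000/well in complete medium, were exposed to compound for 40 hr at 37 °C. Viability was read as intracellular ATP by CellTiter-Glo luminescence; AC50 came from Hill fits of concentration-response data.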
(qHTS replaces the single test concentration by a dilution series.)

A short description of assay [5]: Cell Viability - Hek293 (AID 427;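 active = compounds whose dose-response curve shows a full or clear partial loss of cell viability, called from curve shape rather than a numeric limit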;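 also: potency is read from the fitted curve at half-maximal effect; cells exposed to compound for 40 hours at 37 °C before reading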). Particulars: qHTS. In outline: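 qHTS, human embryonic kidney (adenovirus-transformed) cells; 40 hr cpd, 37 °C; CellTiter-Glo ATP luminescence. Norm: DMSO = 0, 100 uM tamoxifen = 100% inhibition. Hill-fit AC50.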
Assay [6] in a line: Cell Viability - HepG2 (AID 433; calls by dose curve;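 also: potency is read from the fitted curve at half-maximal effect; potency for ATP loss meaning cytotoxicity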). Particulars: qHTS. In outline:
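HepG2 cells, 1500 per well, treated 40 hr at 37 °C in complete medium; viability from intracellular ATP by CellTiter-Glo luminescence. Normalized to DMSO and 100 uM tamoxifen; AC50 from Hill fit of qHTS concentration-response.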

A short description of assay [7]: Cell Viability - SK-N-SH (AID 435; calls by dose curve;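 also: potency is read from the fitted curve at half-maximal effect; compound exposure lasted 40 h at 37 °C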). Particulars: SK-N-SH neuroblastoma cell viability qHTS. In outline:
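SK-N-SH neuroblastoma cells (1500/well) treated 40 h at 37 °C in complete medium; viability read as cellular ATP by CellTiter-Glo luminescence. Normalized to DMSO and 100 uM tamoxifen; AC50 from Hill fits of qHTS concentration-response.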

Assay [8] deals with Glucocorticoid receptor (Homo sapiens) (UniProt P04150). In words: GR-GFP Redistribution (AID 450;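 active = compounds whose dose series gives a full or clear partial fitted curve of increased nuclear translocation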; also: potency is read from the fitted curve at half-maximal effect). Particulars: U2OS GR-GFP nuclear translocation, laser cytometry, 2 h.
Chain of Glucocorticoid receptor (Homo sapiens) (P04150 whole entry, looked up, the tested form may be a part): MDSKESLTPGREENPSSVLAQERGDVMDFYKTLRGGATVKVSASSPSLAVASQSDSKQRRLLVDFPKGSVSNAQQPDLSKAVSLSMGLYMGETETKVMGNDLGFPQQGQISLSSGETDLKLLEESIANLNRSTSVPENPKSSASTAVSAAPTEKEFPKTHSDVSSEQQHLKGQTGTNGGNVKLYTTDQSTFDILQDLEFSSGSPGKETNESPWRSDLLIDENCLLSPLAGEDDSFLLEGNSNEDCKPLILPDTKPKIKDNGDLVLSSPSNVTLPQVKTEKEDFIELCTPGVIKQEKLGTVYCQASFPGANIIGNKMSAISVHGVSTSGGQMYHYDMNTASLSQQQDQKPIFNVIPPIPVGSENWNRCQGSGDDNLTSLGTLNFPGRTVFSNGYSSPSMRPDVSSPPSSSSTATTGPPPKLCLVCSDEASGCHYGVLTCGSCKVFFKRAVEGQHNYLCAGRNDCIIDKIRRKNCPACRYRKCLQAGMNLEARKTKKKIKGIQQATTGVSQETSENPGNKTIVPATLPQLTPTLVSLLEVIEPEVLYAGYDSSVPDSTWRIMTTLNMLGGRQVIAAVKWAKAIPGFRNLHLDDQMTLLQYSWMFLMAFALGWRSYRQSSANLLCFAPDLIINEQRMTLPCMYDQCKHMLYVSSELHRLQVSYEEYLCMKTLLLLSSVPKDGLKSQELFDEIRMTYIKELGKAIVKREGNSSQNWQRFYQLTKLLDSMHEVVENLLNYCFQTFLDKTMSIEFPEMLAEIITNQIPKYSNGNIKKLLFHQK
The target of assay [9] is Mitogen-activated protein kinase 10 (Mus musculus) (UniProt Q61831). The experiment in a line: JNK3 AlphaScreen Assay (AID 530; active = well fitted curve in either direction with a large enough effect, not every such curve was filed as active;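 also: kinase came from lysate of stimulated human HepG2 cells; signal reports phosphorylation of biotinylated GST-cJun 1-79 at Ser73 with 10 µM ATP; % is scaled to controls: 0 for no effect and ±100 for the full control effect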). Particulars: JNK3 lysate, c-Jun phosphorylation; series mostly up to 25.6 µM. In outline:
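JNK3 came from HepG2 lysates pre-activated with IL-1beta and TNF-alpha and phosphorylated biotinylated GST-cJun (1-79) at 10 uM ATP, pH 7.6, room temperature. Compounds were titrated. AlphaScreen signal used anti-phospho-cJun (Ser73) antibody.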
A general note: Alpha assays give light when donor and acceptor beads are brought close together.

A short description of assay [10]: Cell Viability - N2a (AID 540). Also: nearly all actives have a fitted effect of over 45% in size. Also: potency is read from the fitted curve at half-maximal effect.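 As to activity change, negative = cytotoxicity: plate controls were DMSO alone for no effect and tamoxifen control for full effect.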 Particulars: N2a mouse neuroblastoma cell viability; activity change, negative = cytotoxicity: at 92.2 µM (top of the series). In a few lines:
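Mouse neuroblastoma N2a cells (1500/well) were preincubated 5 hr at 37 °C, then exposed to compounds for 40 hr at 37 °C in complete medium. Viability was read as intracellular ATP by CellTiter-Glo luminescence; AC50 from Hill fits.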

Assay [11] is described as follows: Cell Viability - NIH 3T3 (AID 541). Also: nearly all actives have a fitted effect of over 25% in size. Also: potency is read from the fitted curve at half-maximal effect.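 As to activity change, negative = cytotoxicity: plate controls were DMSO alone for no effect and tamoxifen positive control for full effect.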 Particulars: NIH 3T3 cell viability, qHTS; activity change, negative = cytotoxicity: at 92.2 µM (top of the series). In outline: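 NIH 3T3 mouse embryo fibroblasts (1000 cells/well) were plated in complete medium and treated with compound for 40 hr at 37 °C. Viability was read as intracellular ATP by CellTiter-Glo luminescence; AC50 values came from Hill-equation fits of concentration-response data.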

A short description of assay [12]: Cell Viability - H-4-II-E (AID 543). Also: nearly all actives have a fitted effect of over 35% in size. Also: potency is read from the fitted curve at half-maximal effect. Particulars: H-4-II-E rat hepatoma viability; series mostly up to 92.2 µM. In a few lines: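 Rat hepatoma H-4-II-E cells (1500/well) were plated, incubated 5 hr at 37 °C, then exposed to compounds for 40 hr at 37 °C. Cellular ATP was read by CellTiter-Glo luminescence; AC50 came from Hill-equation fits of concentration-response data.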

Assay [13] in a line: Cell Viability - SH-SY5Y (AID 544). Also: nearly all actives have a fitted effect of over 55% in size. Also: potency is read from the fitted curve at half-maximal effect.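 As to viability change, negative = cytotoxic: 0% = DMSO alone and -100% = 100 µM tamoxifen.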 Particulars: SH-SY5Y neuroblastoma cell viability; viability change, negative = cytotoxic: at 92.2 µM (top of the series). In a few lines: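 Human neuroblastoma SH-SY5Y cells (1500/well) in complete medium were exposed to compounds for 40 hr at 37 °C; intracellular ATP was then quantified by CellTiter-Glo luminescence after 20 min at room temperature. AC50 came from Hill-equation concentration-response fits.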

Assay [14] is described as follows: Cell Viability - Renal Proximal Tubule (AID 545). Also: nearly all actives have a fitted effect of over 40% in size. Also: potency is read from the fitted curve at half-maximal effect.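 As to activity change, negative = cytotoxicity: 0% = DMSO only and -100% = 100 µM tamoxifen.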 The conditions noted are these: renal proximal tubule cells viability, primary cells of rat origin; activity change, negative = cytotoxicity: at 91.7 µM (top of the series). In outline:
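Rat renal proximal tubule primary cells, 1000/well, exposed to compounds for 40 hr at 37 °C in complete medium; cellular ATP read by CellTiter-Glo luminescence. AC50 from concentration-response fitted with standard Hill equation.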

The nature of assay [15]: Cell Viability - MRC5 (AID 434; calls by dose curve;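 also: potency is read from the fitted curve at half-maximal effect; potency reflects cytotoxicity seen as loss of intracellular ATP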). Particulars: MRC5 lung fibroblast viability, qHTS. In outline:
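MRC5 normal human lung fibroblasts (1500/well) were treated with compounds for 40 hr at 37 °C in complete medium, and viable cells were measured as intracellular ATP by CellTiter-Glo luminescence. AC50 came from Hill fits, normalized to DMSO and 100 uM tamoxifen.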

Assay [16] deals with Glucocorticoid receptor (Homo sapiens) (UniProt P04150). The experiment in a line: GR-EFC Redistribution (AID 451; calls by dose curve; also: potency is read from the fitted curve at half-maximal effect). Particulars: CHO-K1 GR-EFC translocation, beta-gal luminescence, 2 h. In outline: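 CHO-K1 cells stably expressing nuclear-localized β-gal enzyme acceptor and GR fused C-terminally to the enzyme donor fragment; ligand-driven nuclear translocation restores β-gal by complementation. Compounds titrated up to 46 uM final, 2 h at 37 °C; luminescence read.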

The nature of assay [17]: Cell Viability - HUV-EC-C (AID 542). Also: nearly all actives have a fitted effect of over 35% in size. Also: potency is read from the fitted curve at half-maximal effect. As to activity change, negative = cytotoxicity: % is scaled to controls: 0 for no effect and ±100 for the full control effect. Particulars: HUV-EC-C endothelial cell viability, qHTS; series mostly up to 92.2 µM. In a few lines:
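HUV-EC-C normal human vascular endothelial cells, 1000 cells/well, pre-incubated 5 hr at 37 °C, then exposed to compounds for 40 hr at 37 °C in complete medium. Viability measured as intracellular ATP by CellTiter-Glo luminescence; AC50 from Hill fits.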

Assay [18] deals with Cytochrome P450 1A2 (Homo sapiens) (UniProt P05177). In words: p450-cyp1a2 (AID 410; calls by dose curve; also: potency is read from the fitted curve at half-maximal effect;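 as to activity change, negative = inhibition: -100% = full effect of reference inhibitor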). The conditions noted are these: recombinant CYP1A2, luciferin-ME demethylation, luminescence; series mostly up to 25.6 µM. In outline: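 Human CYP1A2 (20nM) demethylated Luciferin-ME at its Km (100uM) in 100mM KPO4. After 10 min compound preincubation, NADPH regeneration ran the reaction 60 min at room temperature. Luciferin was read by luminescence, normalized to 57 uM furafylline.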
Chain of Cytochrome P450 1A2 (Homo sapiens) (P05177 whole entry, looked up): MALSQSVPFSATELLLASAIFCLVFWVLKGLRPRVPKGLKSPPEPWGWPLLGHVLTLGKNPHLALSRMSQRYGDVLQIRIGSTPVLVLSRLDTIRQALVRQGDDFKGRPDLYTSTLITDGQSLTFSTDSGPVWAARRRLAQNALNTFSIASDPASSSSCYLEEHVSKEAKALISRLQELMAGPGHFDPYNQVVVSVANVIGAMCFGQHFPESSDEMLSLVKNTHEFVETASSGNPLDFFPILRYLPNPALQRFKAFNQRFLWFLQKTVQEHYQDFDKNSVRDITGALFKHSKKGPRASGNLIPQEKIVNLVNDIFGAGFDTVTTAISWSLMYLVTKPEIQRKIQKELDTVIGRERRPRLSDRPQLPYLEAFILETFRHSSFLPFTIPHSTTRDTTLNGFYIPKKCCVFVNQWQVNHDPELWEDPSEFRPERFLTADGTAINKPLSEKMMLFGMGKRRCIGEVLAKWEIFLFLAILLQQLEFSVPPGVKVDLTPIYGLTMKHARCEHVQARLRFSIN

A number with no mark means an inactive call. Records with an inconclusive call do not appear. The source made the active and inactive calls. Unless noted, calls follow the shape of the dose curve; as a rule, active = well fitted curve in the direction sought with a large enough effect; inconclusive = small, poorly fitted or top-dose-only effect, or another doubt; inactive = no such curve, though single readings can be large; an effect the other way counts as inactive or inconclusive.

As to `CC(=O)OCC(=O)[C@@]1(O)CC[C@H]2[C@@H]3CCC4=CC(=O)C=C[C@]4(C)[C@H]3[C@@H](O)C[C@@]21C`, the activity change, negative = inhibition in assay [1] (at 17.2 µM (top of the series)) is -6.54%. Besides, the activity, negative = inhibition in assay [2] was -3.24%.

Take `COc1cccc2c1C(=O)c1c(O)c3c(c(O)c1C2=O)C[C@@](O)(C(=O)CO)C[C@@H]3O[C@H]1C[C@H](N)[C@H](O)[C@H](C)O1`: the Potency is 0.177 µM (active) in [3]; 0.0218 µM (active) in [4]; 0.0255 µM (active) in assay [5]; greater than 92 µM in [6]; 0.0168 µM (active) in assay [7]; greater than 20.6 µM in assay [8]. For the same molecule, the Potency was 0.398 µM (active) in [10]; 79.4 nM (active) in assay [11]; 25.1 µM (active) in assay [12]; 0.0126 µM (active) in assay [13]; 15.8 µM (active) in assay [14]. In addition, in assay [9], the call was inactive.

In the case of `Oc1c(I)cc(Cl)c2cccnc12`, the Potency was 44.2 µM (active) in assay [15]; 38.6 µM (active) in [7]; greater than 20.6 µM in [8]; greater than 20.6 µM in assay [16]; 31.6 µM (active) in [10]; 5010 nM (active) in assay [11]. The Potency in assay [17] was 31.6 µM (active); in [12], 50.1 µM (active). Further, in assay [13], the viability change, negative = cytotoxic was -84.2% (active).

For `CC(=O)OCC(=O)[C@@]1(O)[C@H](C)C[C@H]2[C@@H]3CCC4=CC(=O)C=C[C@]4(C)[C@@]3(F)[C@@H](O)C[C@@]21C`, in assay [1] (at 17.2 µM (top of the series)), the activity change, negative = inhibition was 29.8%. Also, in assay [2], the activity, negative = inhibition is -9.24%.

On to `Oc1c(I)cc(I)c2cccnc12`, for which the Potency in assay [8] is greater than 20.6 µM.

Consider `C[C@H]1C[C@H]2[C@@H]3CCC4=CC(=O)C=C[C@]4(C)[C@@]3(Cl)[C@@H](O)C[C@]2(C)[C@@]1(O)C(=O)CO`, for which the activity change, negative = inhibition in [1] (at 17.2 µM (top of the series)) was -6.95%.

For `CC(=O)O[C@H]1C[C@@H]2CC[C@@H]3[C@H](CC[C@@]4(C)[C@H]3C[C@H]([N+]3(C)CCCCC3)[C@@H]4OC(C)=O)[C@@]2(C)C[C@@H]1[N+]1(C)CCCCC1`, the activity, negative = inhibition in assay [2] was 10.1%.

Regarding `O=c1ccc2ccccc2o1`, the Potency in [3], in assay [4], in assay [5], in [6], in assay [15] and in assay [7] was greater than 92 µM in each case. Further, the result in [9] was inactive. For the same molecule, the Potency entry in [10], in assay [11], in assay [17], in [12] and in assay [13] was “inactive” each time. The activity change, negative = cytotoxicity in [14] was -6.1%.

Regarding `C[C@@H]1C[C@H]2[C@@H]3CCC4=CC(=O)C=C[C@]4(C)[C@@]3(F)[C@@H](O)C[C@]2(C)[C@H]1C(=O)CO`, the activity change, negative = inhibition in [1] (at 17.2 µM (top of the series)) was -16.3%.

For `CC(C)N=C(N)/N=C(\N)Nc1ccc(Cl)cc1`, in [1] (at 17.2 µM (top of the series)), the activity change, negative = inhibition is -11%. In [2], the activity, negative = inhibition was -2.15%. In addition, the result in assay [9] was inactive.

For the molecule `C=CCc1ccc(O)c(OC)c1`, the Potency in assay [3], in [4], in assay [5], in assay [6], in assay [15] and in assay [7] was greater than 92 µM in each case. Besides, in assay [9], the molecule was classed as inactive. In addition, the Potency entry in assay [10], in assay [11], in [17], in assay [12] and in assay [13] was “inactive” each time. Moreover, in assay [14], the activity change, negative = cytotoxicity was 5.39%.

Regarding `O=C(OCCOCCO)c1ccccc1Nc1cccc(C(F)(F)F)c1`, the activity change, negative = inhibition in [1] (at 17.2 µM (top of the series)) is -18%. In addition, the call in assay [9] was inactive.

Take `CN=C(NC#N)NCCSCc1csc(N=C(N)N)n1`: the Potency in assay [8] and in assay [16] was greater than 46 µM each time.

On to `C[C@@H]1CN(CCCn2c3ccccc3c3ccccc32)C[C@H](C)N1`, for which the Potency in assay [18] was 794 nM (active). Further, in assay [9], the result was inactive.

As for `C[N+]1(CCCCC[N+]2(C)CCCC2)CCCC1`, the activity change, negative = inhibition in [1] (at 17.2 µM (top of the series)) was -12.7%; in assay [1] (at 38 µM (top of the series)), -8.15%. For the same molecule, the molecule was called inactive in assay [9].

As for `CC[N+](CC)(CCNC(=O)C(=O)NCC[N+](CC)(CC)Cc1ccccc1Cl)Cc1ccccc1Cl`, in assay [18], the Potency entry was “inactive”. The outcome in [9] was inactive.

Turning to `CCn1cc(C(=O)O)c(=O)c2cnc(N3CCCC3)nc21`, the activity change, negative = inhibition in assay [1] (at 17.2 µM (top of the series)) is 5.83%. Moreover, in assay [2], the activity, negative = inhibition was 2.28%. Further, the molecule was called inactive in assay [9].

Take `O=C(O)CCCCC(=O)O`: the Potency in assay [3], in assay [4], in assay [5], in assay [6], in [15] and in assay [7] was greater than 92 µM in each case. For the same molecule, the call in assay [9] was inactive. In addition, the Potency entry in [10], in assay [11], in [17], in assay [12] and in [13] was “inactive” in each case. Besides, the activity change, negative = cytotoxicity in assay [14] was 1.76%.

Regarding `C[C@]12CC[C@H]3[C@@H](CCC4=CC(=O)CC[C@@]43C)[C@@H]1CC[C@@H]2C(=O)CO`, the activity change, negative = inhibition in [1] (at 17.2 µM (top of the series)) was -13.6%. In [8], the Potency was 0.0356 µM (active).

In the case of `CC/C(=C(/CC)c1ccc(O)cc1)c1ccc(O)cc1`, the Potency is greater than 92 µM in assay [3]; 21.5 µM (active) in [4]; greater than 92 µM in assay [6]; greater than 92 µM in assay [15]; 31.6 µM (active) in assay [13]. Further, the result in assay [9] was inactive. Also, the activity change, negative = cytotoxicity in [10] is -83.5% (active).
